From the supplement of paper PMC10849652
About 7,900 targets were measured; listed, in parts, are those with a hit and a random draw of the rest. About 0.6% of all pairs of compound and target were hits. Unmarked numbers belong to inactive results.

How the values were obtained:
Assay in all cases: log2 fold change, soluble protein after heating vs DMSO (PISA); higher = thermal stabilisation; K562 cells, 10 uM, 30 min; active = over 0.2 and 3.5 SD of the protein, either way, in both replicates (recomputed)
[1] = compound: CS(=O)(=O)c1ccc(-c2cnc(N)c(C(=O)Nc3ccccc3)n2)cc1
Procedure, shortened: (§1)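 Aliquots of K562 cells (2×10^6 cells/mL) treated with 10 μM compound for 30 min were heated for 3 min over 48°C-58°C. After pooling and extraction in PBS with 0.5% NP-40 at 4°C, soluble protein from a 21,000xg, 90 min spin was quantified by TMTpro 16plex LC-MS/MS with channel sums equalised. Thermal stability is expressed against control samples, from duplicates, as a log2 fold change.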

[2] = compound: C[C@@H](Oc1cc(-c2cnn(C3CCNCC3)c2)cnc1N)c1c(Cl)ccc(F)c1Cl [crizotinib]
Procedure, shortened: as §1

[3] = compound: C[C@@H]1COCCN1C2=NC(=NC(=C2)C3(CC3)S(=O)(=O)C)C4=C5C=CNC5=CC=C4
Procedure, shortened: as §1

[4] = compound: C[C@H](C1=CC=C(C=C1)C(=O)NC2=C3C=CNC3=NC=C2)N
Procedure, shortened: as §1

[5] = compound: C[C@H](Nc1ncnc2nc[nH]c12)c1cc2cccc(Cl)c2c(=O)n1-c1ccccc1 [duvelisib]
Procedure, shortened: as §1

[6] = compound: Cc1cc(Nc2cc(CN3CCOCC3)c3nc(C)c(Cc4ccc(Cl)cc4F)n3n2)n[nH]1 [gandotinib]
Procedure, shortened: as §1

[7] = compound: Cc1cc(Nc2cc(N3CCN(C)CC3)nc(Sc3ccc(NC(=O)C4CC4)cc3)n2)n[nH]1 [tozasertib]
Procedure, shortened: as §1

[8] = compound: Cc1cc(SCc2sc(-c3ccc(C(F)(F)F)cc3)nc2C)ccc1OCC(=O)O
Procedure, shortened: as §1

[9] = compound: Cc1ccc(-n2nc(C(C)(C)C)cc2NC(=O)Nc2ccc(OCCN3CCOCC3)c3ccccc23)cc1 [doramapimod]
Procedure, shortened: as §1

[10] = compound: Cc1ccc(C(=O)N(CCCN)[C@@H](c2nc3cc(Cl)ccc3c(=O)n2Cc2ccccc2)C(C)C)cc1 [ispinesib]
Procedure, shortened: as §1

[11] = compound: Cc1ccc(NC(=O)c2ccc(CN3CC[C@H](N(C)C)C3)c(C(F)(F)F)c2)cc1Nc1nccc(-c2cncnc2)n1 [bafetinib]
Procedure, shortened: as §1

[12] = compound: Cc1cccc(CC(=O)N2CCc3c2ccc(-c2cn(C)c4ncnc(N)c24)c3F)n1
Procedure, shortened: as §1

[13] = compound: Cc1cn(-c2cc(NC(=O)c3ccc(C)c(Nc4nccc(-c5cccnc5)n4)c3)cc(C(F)(F)F)c2)cn1 [nilotinib]
Procedure, shortened: as §1

[14] = compound: Cc1nc(Nc2n[nH]c3c2CN(C(=O)N[C@H](CN(C)C)c2ccccc2)C3(C)C)c2sccc2n1
Procedure, shortened: as §1

[15] = compound: Cc1nc(Nc2ncc(C(=O)Nc3c(C)cccc3Cl)s2)cc(N2CCN(CCO)CC2)n1 [dasatinib]
Procedure, shortened: as §1

[16] = compound: Cc1ncc(-c2ccnc(Nc3ccc(S(C)(=O)=O)cc3)n2)n1C(C)C
Procedure, shortened: as §1

[17] = compound: Cn1cc(-c2ccc3c(c2)CCN3C(=O)Cc2cccc(C(F)(F)F)c2)c2c(N)ncnc21
Procedure, shortened: as §1

[18] = compound: Cn1cc(-c2ccc3nnc(C(F)(F)c4ccc5ncccc5c4)n3n2)cn1
Procedure, shortened: as §1

[19] = compound: Cn1cncc1[C@@](N)(c1ccc(Cl)cc1)c1ccc2c(c1)c(-c1cccc(Cl)c1)cc(=O)n2C [tipifarnib]
Procedure, shortened: as §1

[20] = compound: FC(F)(F)c1ccc(/C=C/c2nc(COc3ccc(CCCCn4ccnn4)cc3)co2)cc1 [mubritinib]
Procedure, shortened: as §1

UniProt Q96KA5, sequence (Q96KA5 whole entry, looked up): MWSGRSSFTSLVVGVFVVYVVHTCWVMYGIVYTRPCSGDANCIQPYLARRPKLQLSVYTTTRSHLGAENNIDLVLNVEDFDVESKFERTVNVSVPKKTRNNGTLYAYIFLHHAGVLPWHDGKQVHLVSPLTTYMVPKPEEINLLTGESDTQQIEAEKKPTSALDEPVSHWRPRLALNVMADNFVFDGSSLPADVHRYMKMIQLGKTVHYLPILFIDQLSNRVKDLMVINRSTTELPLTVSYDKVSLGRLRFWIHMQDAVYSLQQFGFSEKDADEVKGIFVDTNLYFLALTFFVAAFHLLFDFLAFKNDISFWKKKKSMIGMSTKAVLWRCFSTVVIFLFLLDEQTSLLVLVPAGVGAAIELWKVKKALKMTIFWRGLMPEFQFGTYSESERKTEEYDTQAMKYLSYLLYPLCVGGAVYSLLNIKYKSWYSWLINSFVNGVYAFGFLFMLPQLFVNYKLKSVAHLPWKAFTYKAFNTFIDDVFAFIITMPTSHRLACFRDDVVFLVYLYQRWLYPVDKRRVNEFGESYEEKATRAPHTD
UniProt Q99653, sequence (Q99653 whole entry, looked up): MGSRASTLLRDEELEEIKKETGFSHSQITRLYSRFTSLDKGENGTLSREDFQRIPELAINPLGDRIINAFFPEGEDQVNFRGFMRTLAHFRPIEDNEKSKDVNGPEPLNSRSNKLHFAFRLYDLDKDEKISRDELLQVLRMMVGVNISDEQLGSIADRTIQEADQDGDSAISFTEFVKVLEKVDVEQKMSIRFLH
UniProt P05937, sequence (P05937 whole entry, looked up): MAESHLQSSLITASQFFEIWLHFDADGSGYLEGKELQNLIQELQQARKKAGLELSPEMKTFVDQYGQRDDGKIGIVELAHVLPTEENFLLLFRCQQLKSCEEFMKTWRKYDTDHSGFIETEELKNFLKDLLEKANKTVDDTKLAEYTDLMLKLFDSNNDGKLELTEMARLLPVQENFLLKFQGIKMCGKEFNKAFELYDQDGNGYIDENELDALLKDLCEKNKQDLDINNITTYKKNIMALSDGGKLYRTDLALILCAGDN
UniProt Q99807, sequence (Q99807 whole entry, looked up): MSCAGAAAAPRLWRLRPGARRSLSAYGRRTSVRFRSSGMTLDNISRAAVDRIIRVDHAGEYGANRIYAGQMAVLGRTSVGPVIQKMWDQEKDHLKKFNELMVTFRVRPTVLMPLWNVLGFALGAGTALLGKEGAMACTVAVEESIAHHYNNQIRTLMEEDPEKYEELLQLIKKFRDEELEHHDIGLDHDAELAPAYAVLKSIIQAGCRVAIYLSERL
UniProt A6NHX0, sequence (A6NHX0 whole entry, looked up): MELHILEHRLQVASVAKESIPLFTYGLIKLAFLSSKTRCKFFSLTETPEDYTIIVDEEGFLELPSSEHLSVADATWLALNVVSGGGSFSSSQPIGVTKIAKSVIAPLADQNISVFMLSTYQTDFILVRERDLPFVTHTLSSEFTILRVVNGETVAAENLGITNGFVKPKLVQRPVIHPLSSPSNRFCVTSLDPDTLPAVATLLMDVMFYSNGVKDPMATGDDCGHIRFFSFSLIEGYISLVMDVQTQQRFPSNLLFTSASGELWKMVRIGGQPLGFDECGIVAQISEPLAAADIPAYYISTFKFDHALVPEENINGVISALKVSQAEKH
UniProt O15234, sequence (O15234 whole entry, looked up): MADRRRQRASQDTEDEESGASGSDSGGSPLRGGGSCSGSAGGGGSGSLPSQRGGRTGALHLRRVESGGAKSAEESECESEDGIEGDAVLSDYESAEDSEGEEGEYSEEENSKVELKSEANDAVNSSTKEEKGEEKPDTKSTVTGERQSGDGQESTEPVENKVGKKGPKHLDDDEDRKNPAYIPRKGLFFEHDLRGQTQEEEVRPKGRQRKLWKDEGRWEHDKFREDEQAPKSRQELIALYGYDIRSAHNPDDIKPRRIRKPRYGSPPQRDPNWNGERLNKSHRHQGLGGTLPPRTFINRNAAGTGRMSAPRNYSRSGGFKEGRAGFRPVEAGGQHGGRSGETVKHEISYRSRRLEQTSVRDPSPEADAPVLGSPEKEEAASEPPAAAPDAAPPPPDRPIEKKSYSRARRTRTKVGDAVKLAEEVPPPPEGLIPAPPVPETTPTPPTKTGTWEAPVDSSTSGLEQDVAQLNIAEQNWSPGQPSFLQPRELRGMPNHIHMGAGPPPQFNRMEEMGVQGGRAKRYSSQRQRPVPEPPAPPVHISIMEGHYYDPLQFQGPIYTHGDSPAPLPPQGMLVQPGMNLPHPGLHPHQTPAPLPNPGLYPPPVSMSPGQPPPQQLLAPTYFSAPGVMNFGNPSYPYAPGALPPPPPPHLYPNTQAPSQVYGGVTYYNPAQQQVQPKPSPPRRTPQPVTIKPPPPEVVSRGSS
UniProt P61024, sequence (P61024 whole entry, looked up): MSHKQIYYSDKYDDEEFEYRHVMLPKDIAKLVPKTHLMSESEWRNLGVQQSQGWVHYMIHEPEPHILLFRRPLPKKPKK
UniProt Q96G23, sequence (Q96G23 whole entry, looked up): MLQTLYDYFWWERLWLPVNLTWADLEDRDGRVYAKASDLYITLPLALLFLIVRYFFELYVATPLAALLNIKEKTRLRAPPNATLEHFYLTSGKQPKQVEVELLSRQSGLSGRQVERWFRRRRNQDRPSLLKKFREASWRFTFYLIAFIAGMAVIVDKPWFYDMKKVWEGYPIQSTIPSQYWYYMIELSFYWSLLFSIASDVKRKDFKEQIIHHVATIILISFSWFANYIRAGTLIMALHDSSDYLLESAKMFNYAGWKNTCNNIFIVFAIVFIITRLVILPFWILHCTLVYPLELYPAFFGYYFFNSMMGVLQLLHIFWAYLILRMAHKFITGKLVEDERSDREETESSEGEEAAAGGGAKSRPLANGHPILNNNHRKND
UniProt Q9HAW4, sequence (Q9HAW4 whole entry, looked up): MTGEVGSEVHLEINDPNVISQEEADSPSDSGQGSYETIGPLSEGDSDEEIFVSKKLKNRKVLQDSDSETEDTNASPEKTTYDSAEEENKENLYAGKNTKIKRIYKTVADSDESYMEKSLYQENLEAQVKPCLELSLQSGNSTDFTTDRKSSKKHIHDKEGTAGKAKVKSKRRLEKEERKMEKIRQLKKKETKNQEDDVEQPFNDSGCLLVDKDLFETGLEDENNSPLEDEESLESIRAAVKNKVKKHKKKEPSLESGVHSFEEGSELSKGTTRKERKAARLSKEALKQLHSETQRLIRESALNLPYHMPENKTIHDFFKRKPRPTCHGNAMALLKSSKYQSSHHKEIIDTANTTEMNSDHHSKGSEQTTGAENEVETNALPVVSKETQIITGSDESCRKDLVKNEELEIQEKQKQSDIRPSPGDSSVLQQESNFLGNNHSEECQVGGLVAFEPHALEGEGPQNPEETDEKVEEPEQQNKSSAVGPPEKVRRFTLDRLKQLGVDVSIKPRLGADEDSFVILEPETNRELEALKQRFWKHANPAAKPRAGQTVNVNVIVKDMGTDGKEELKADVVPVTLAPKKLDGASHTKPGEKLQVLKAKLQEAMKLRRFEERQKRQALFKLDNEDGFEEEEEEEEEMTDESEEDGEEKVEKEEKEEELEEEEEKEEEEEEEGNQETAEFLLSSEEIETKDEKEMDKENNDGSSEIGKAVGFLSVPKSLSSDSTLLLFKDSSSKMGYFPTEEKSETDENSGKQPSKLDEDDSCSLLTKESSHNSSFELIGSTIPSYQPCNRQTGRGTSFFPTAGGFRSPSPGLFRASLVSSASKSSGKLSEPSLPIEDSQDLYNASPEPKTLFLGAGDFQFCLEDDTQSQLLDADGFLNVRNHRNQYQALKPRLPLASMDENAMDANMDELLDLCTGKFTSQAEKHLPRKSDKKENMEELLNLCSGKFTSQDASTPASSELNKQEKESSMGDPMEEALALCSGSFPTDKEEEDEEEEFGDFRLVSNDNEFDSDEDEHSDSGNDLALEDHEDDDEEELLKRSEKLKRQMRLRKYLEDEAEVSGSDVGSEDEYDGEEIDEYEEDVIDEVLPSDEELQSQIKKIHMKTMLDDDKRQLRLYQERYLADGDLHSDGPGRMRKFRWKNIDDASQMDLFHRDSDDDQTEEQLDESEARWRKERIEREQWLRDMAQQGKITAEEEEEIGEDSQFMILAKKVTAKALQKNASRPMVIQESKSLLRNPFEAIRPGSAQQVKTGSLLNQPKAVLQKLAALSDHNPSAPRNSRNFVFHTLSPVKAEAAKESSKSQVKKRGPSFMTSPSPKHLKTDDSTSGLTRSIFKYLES
UniProt Q9UIV1, sequence (Q9UIV1 whole entry, looked up): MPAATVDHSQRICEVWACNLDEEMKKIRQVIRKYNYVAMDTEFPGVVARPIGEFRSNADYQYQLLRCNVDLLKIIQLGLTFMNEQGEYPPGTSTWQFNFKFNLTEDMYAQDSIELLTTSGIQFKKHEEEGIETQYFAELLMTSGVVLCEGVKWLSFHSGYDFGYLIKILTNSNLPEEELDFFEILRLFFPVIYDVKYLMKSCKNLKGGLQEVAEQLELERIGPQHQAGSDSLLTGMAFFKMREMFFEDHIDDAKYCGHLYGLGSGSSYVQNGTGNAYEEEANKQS
UniProt Q99627, sequence (Q99627 whole entry, looked up): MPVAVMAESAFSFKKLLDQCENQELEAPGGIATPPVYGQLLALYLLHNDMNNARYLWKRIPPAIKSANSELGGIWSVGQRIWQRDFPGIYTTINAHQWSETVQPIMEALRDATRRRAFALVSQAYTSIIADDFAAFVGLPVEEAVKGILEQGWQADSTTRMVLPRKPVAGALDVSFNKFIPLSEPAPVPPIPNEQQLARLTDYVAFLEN
UniProt P67870, sequence (P67870 whole entry, looked up): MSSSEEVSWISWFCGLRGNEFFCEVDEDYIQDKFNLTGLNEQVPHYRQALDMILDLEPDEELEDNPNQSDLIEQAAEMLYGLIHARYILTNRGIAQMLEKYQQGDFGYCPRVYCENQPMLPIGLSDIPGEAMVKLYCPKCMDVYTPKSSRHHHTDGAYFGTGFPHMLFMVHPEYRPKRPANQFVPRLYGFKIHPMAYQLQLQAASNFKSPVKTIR

Target | log2 fold change [1] | log2 fold change [2] | log2 fold change [3] | log2 fold change [4] | log2 fold change [5] | log2 fold change [6] | log2 fold change [7] | log2 fold change [8] | log2 fold change [9] | log2 fold change [10] | log2 fold change [11] | log2 fold change [12] | log2 fold change [13] | log2 fold change [14] | log2 fold change [15] | log2 fold change [16] | log2 fold change [17] | log2 fold change [18] | log2 fold change [19] | log2 fold change [20]
CKS1B (UniProt P61024) | -0.013 | 0.063 | 0.06 | -0.051 | 0.022 | 0 | 0.02 | -0.093 | -0.026 | 0.224 | -0.065 | -0.06 | 0.14 | -0.016 | 0 | 0.026 | 0.067 | 0.017 | -0.043 | 0.056
COQ7 (UniProt Q99807) | 0.113 | -0.163 | 0.062 | 0.007 | 0.067 | -0.359 (active) | -0.05 | 0.019 | 0.009 | -0.181 | -0.168 | -0.062 | 0.006 | -0.103 | -0.006 | -0.033 | 0.055 | 0.095 | 0.029 | 0.055
CERS2 (UniProt Q96G23) | -0.027 | -0.294 (active) | -0.054 | -0.034 | 0.036 | -0.203 | -0.049 | -0.032 | -0.04 | -0.466 (active) | -0.177 | 0.064 | -0.128 | -0.015 | -0.113 | 0.028 | -0.034 | 0.028 | -0.074 | -0.03
CLPTM1L (UniProt Q96KA5) | 0.036 | -0.08 | 0.025 | -0.013 | 0.047 | -0.268 (active) | 0.012 | 0 | -0.012 | -0.326 (active) | -0.186 | 0.07 | -0.103 | 0.009 | -0.045 | -0.016 | -0.042 | 0.011 | -0.056 | 0.02
CNOT7 (UniProt Q9UIV1) | -0.052 | -0.097 | 0.043 | 0.219 | 0.069 | -0.003 | -0.007 | 0.022 | 0.07 | -0.072 | 0.059 | -0.037 | -0.077 | -0.057 | -0.255 | 0.002 | -0.034 | -0.051 | -0.075 | 0.014
CSNK2B (UniProt P67870) | 0.05 | -0.037 | 0.049 | -0.128 | 0.075 | -0.027 | 0.006 | -0.005 | -0.002 | 0.016 | 0.036 | 0.014 | 0.052 | 0.018 | 0.015 | -0.05 | 0.038 | -0.01 | -0.042 | -0.017
CDK12 (UniProt Q9NYV4) | -0.056 | -0.054 | -0.362 | 0.376 | -0.161 | -1.11 (active) | -0.125 | 0.051 | 0.299 | 0 | 0.298 | 0.079 | 0.136 | -0.631 (active) | 0.23 | -0.301 | -0.484 | -0.123 | 0.156 | -0.043
CHERP (UniProt Q8IWX8) | -0.087 | -0.108 | 0.109 | 0.009 | -0.025 | -0.047 | 0.08 | 0.138 | 0.01 | -0.004 | 0.057 | 0.092 | -0.13 | -0.353 | -0.086 | 0.011 | 0.011 | 0.025 | 0.005 | -0.07
CALB1 (UniProt P05937) | 0.033 | -0.166 | 0.015 | -0.039 | -0.031 | -0.038 | 0.022 | 0.017 | -0.006 | -0.105 | -0.076 | -0.018 | -0.018 | 0.025 | 0.014 | -0.015 | 0.013 | 0.046 | 0 | 0.01
CHP1 (UniProt Q99653) | 0.025 | 0.109 | -0.061 | -0.027 | 0.044 | 0.022 | 0.075 | -0.026 | -0.021 | 0.25 | 0 | -0.087 | 0.014 | 0.019 | 0.042 | 0.004 | 0.043 | -0.116 | 0.072 | 0.037
CASTOR2 (UniProt A6NHX0) | -0.053 | 0.045 | 0.088 | -0.022 | 0.075 | -0.018 | -0.113 | 0.008 | 0.037 | 0.018 | -0.063 | 0.019 | 0.011 | 0.02 | -0.024 | -0.039 | -0.019 | -0.032 | -0.311 | -0.032
CBX5 (UniProt P45973) | 0.012 | 0.128 | -0.037 | -0.058 | 0.029 | -0.015 | -0.01 | 0.059 | -0.045 | 0.092 | -0.019 | 0.01 | 0.002 | -0.138 | -0.069 | -0.064 | -0.01 | -0.02 | -0.048 | 0.062
COPS8 (UniProt Q99627) | -0.017 | 0.07 | 0.13 | -0.148 | 0.096 | 0.048 | 0.028 | 0.054 | 0.107 | 0.05 | -0.021 | 0.025 | 0.018 | -0.008 | 0.006 | 0.007 | 0.107 | 0.146 | -0.017 | 0.025
CLSPN (UniProt Q9HAW4) | -0.028 | 0.039 | -0.04 | -0.046 | -0.045 | 0.047 | 0.049 | -0.104 | 0.001 | 0.107 | -0.071 | -0.035 | 0.018 | -0.011 | 0.094 | -0.123 | -0.021 | -0.03 | 0.045 | 0.053
CASC3 (UniProt O15234) | -0.228 | 0.537 (active) | -0.412 (active) | 0.243 | 0.065 | 0.484 (active) | -0.088 | -0.067 | -0.025 | -0.094 | -0.064 | -0.069 | -0.064 | 0.481 (active) | 0.031 | 0.511 (active) | -0.079 | -0.069 | 0.004 | 0.084
